Laboratory results as given in PubChem BioAssay.
Calls of active or inactive are those of the source.

Legend:
[1] = optical density shifts of acrAB sulA E. coli – strain DRC41, OD650, 48 h, E. coli filamentation inducer project, primary screen (AID 1152); conditions: higher = more signal, called active from +8 up or from −8 down;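 also: E. coli MC1000 strain DRC41 lacking acrAB efflux pump and sulA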
[2] = probe aLefty1 binding on compound microarray – biochemical, small-molecule microarray, 635/667 nm fluorescence, primary screen (AID 1153); conditions: higher = more signal;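 also: score merges spot fluorescence with signal-to-noise ratio from the scanned slide images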
[3] = plasmodial surface anion channel blockers, osmotic lysis – cell-based, P. falciparum Indochina, OD700, 1 h, primary screen (AID 1154); conditions: P. falciparum Indochina infected RBC osmotic lysis, higher = more signal, called active from +8 up or from −8 down
[4] = plasmodial surface anion channel blockers, osmotic lysis – cell-based, P. falciparum Indochina, OD700, 2 h, primary screen (AID 1155);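 also: lysis reports solute entry through the parasite surface anion channel PSAC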; conditions: P. falciparum Indochina infected erythrocytes, higher = more signal, called active from +8 up or from −8 down
[5] = changes in parasitized red cell lysis, either direction – P. falciparum Indochina, OD700, 3 h, PSAC antagonist project, primary screen (AID 1156); conditions: P. falciparum-infected erythrocytes, osmotic lysis, higher = more signal, called active from +8 up or from −8 down
[6] = plasmodial surface anion channel blockers, osmotic lysis – cell-based, P. falciparum Indochina, OD700, 18 h, primary screen (AID 1157); conditions: P. falciparum Indochina infected erythrocytes, osmotic lysis OD700, 18 h; higher = more signal, called active from +8 up or from −8 down
[7] = S6 kinase pathway phospho-S6 level changes – cell-based, A549, cytoblot, luminescence, serum-stimulated, primary screen (AID 1158); conditions: 5 h, higher = more signal;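 also: serum-stimulated A549 lung adenocarcinoma cells; signal is phosphorylated S6 detected by cytoblot immunostaining with HRP secondary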
[8] = biological target: NADPH oxidase 2 (Homo sapiens) (UniProt P04839); experiment: compounds shifting NOX2 Amplex Red fluorescence – cell-based, HEK293-NOX2, PMA-stimulated, NOX inhibitor project, primary screen (AID 1159); conditions: 45 min, higher = more signal, called active from +8 up or from −8 down; also: test concentration not given here
[9] = biological target: NADPH oxidase 4 (Homo sapiens) (UniProt Q9NPH5); experiment: compounds shifting NOX4 Amplex Red fluorescence – cell-based, HEK293-NOX4, tetracycline-induced, NOX inhibitor project, primary screen (AID 1160); conditions: HEK293-NOX4, Amplex Red H2O2 fluorescence, 45 min; higher = more signal, called active from +8 up or from −8 down
[10] = biological target: NADPH oxidase 5 (Homo sapiens) (UniProt Q96PH1); experiment: compounds shifting NOX5 Amplex Red fluorescence – cell-based, HEK293-NOX5, NOX inhibitor project, primary screen (AID 1161); conditions: HEK293-NOX5, ionomycin, 45 min, higher = more signal
[11] = compound effects on lung adenocarcinoma cell viability – A549, calcein-AM fluorescence, 48 h, basal, profiling panel (AID 1162); conditions: higher = more signal; also: test concentration not given here
[12] = compound effects on differentiated 3T3-L1 adipocyte viability – cell-based, 3T3-L1 adipocytes, calcein-AM fluorescence, 48 h, basal, profiling panel (AID 1163); conditions: 3T3-L1 adipocytes viability, higher = more signal; also: test concentration not given here
[13] = compound effects on hepatocellular carcinoma cell viability – HepG2, calcein-AM fluorescence, 48 h, basal, profiling panel (AID 1164); conditions: higher = more signal; also: test concentration not given here
[14] = compound effects on multiple myeloma cell viability – MM1S, calcein-AM fluorescence, 48 h, basal, profiling panel (AID 1165); conditions: higher = more signal; also: test concentration not given here
[15] = calcein-AM signal in unstimulated myeloma cells – cell-based, calcein-AM fluorescence, 48 h, PK04 Diversity Set, profiling panel (AID 1166); conditions: RPMI8226 myeloma viability, higher = more signal;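 also: cells grown under basal conditions without added stimulus; test concentration not given here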
[16] = JC-1 mitochondrial signal, unstimulated HepG2 cells – cell-based, JC-1 fluorescence, 24 h, 100 nL compound, profiling panel (AID 1167); conditions: HepG2 mitochondrial potential, higher = more signal; also: test concentration not given here
[17] = JC-1 mitochondrial signal, unstimulated adipocytes – cell-based, JC-1 fluorescence, 3T3-L1 adipocytes, 24 h, 100 nL compound, profiling panel (AID 1168); conditions: JC-1 mitochondrial fluorescence, higher = more signal, called active from +8 up or from −8 down; also: test concentration not given here
[18] = JC-1 mitochondrial signal, unstimulated myeloma cells – cell-based, JC-1 fluorescence, RPMI8226, 24 h, 100 nL compound, profiling panel (AID 1169); conditions: JC-1 mitochondrial potential fluorescence, higher = more signal; also: test concentration not given here
[19] = JC-1 mitochondrial signal, unstimulated MM1S myeloma – cell-based, JC-1 fluorescence, 24 h, 100 nL compound, profiling panel (AID 1170); conditions: MM1S mitochondrial potential, higher = more signal; also: test concentration not given here
[20] = resazurin metabolic signal in A549 cells – cell-based, resazurin fluorescence, 24 h, PK04 Diversity Set, profiling panel (AID 1171); conditions: A549 viability, higher = more signal, called active from +8 up or from −8 down; also: test concentration not given here

Sequence of NADPH oxidase 5 (Homo sapiens) (Q96PH1 whole entry, looked up): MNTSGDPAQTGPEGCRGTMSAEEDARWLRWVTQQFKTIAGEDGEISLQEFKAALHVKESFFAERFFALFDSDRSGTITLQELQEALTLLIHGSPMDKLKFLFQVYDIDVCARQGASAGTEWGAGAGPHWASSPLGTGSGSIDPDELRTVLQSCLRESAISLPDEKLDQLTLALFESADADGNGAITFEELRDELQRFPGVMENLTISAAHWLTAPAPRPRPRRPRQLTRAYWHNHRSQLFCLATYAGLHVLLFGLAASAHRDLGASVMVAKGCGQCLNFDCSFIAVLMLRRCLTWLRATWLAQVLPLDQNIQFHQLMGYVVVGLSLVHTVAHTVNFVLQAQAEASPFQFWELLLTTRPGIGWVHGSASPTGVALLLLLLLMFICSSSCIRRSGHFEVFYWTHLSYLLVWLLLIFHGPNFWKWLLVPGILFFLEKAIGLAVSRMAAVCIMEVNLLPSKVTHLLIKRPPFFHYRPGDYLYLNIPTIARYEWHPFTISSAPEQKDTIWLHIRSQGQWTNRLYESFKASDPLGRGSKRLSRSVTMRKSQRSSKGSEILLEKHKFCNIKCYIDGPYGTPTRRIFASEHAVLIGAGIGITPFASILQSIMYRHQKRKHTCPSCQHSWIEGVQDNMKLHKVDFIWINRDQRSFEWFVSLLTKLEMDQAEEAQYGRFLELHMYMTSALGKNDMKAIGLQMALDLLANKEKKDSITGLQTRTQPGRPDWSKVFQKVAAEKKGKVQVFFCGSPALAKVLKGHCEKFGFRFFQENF
Sequence of NADPH oxidase 4 (Homo sapiens) (Q9NPH5 whole entry, looked up): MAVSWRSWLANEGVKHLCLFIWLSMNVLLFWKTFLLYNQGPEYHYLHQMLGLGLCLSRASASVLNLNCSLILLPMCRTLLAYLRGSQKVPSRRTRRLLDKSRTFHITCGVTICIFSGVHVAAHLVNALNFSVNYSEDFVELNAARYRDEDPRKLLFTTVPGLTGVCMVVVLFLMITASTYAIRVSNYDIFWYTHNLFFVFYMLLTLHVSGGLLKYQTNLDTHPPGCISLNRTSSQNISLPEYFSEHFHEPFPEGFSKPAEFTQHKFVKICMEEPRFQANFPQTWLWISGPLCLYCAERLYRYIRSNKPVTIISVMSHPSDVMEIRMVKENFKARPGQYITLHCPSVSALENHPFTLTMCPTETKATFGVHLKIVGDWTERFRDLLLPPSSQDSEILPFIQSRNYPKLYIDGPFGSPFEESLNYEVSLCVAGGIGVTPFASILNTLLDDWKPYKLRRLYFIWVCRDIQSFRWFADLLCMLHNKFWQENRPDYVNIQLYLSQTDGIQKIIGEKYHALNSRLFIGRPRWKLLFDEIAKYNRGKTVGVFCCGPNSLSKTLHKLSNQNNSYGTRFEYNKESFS
Sequence of NADPH oxidase 2 (Homo sapiens) (P04839 whole entry, looked up): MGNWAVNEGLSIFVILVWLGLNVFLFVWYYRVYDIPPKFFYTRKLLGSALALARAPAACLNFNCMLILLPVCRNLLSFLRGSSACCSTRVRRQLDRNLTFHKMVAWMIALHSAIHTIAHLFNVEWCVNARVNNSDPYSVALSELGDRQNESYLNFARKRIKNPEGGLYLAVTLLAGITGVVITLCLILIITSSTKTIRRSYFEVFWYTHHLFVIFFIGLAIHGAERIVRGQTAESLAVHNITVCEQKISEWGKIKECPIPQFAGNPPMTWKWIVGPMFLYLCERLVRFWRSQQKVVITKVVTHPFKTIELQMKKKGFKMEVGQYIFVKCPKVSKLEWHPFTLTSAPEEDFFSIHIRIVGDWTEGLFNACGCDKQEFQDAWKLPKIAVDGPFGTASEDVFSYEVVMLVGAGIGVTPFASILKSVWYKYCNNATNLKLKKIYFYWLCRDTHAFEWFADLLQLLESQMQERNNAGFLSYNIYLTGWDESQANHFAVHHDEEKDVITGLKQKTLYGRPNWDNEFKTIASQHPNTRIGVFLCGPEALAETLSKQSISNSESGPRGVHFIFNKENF

| Compound | z-score [1] | composite z-score [2] | z-score [3] | z-score [4] | z-score [5] | z-score [6] | z-score [7] | z-score [8] | z-score [9] | z-score [10] | z-score [11] | z-score [12] | z-score [13] | z-score [14] | z-score [15] | z-score [16] | z-score [17] | z-score [18] | z-score [19] | z-score [20] |
| --- | --- | --- | --- | --- | --- | --- | --- | --- | --- | --- | --- | --- | --- | --- | --- | --- | --- | --- | --- | --- |
| CC(C)CNC(=O)[C@@H]1c2ccccc2C(=O)N(Cc2ccccc2Cl)[C@H]1c1ccc(CO)cc1 | 0.244 (inactive) | -0.133 | 2.54 (inactive) | 0.526 (inactive) | 0.531 (inactive) | 0.181 (inactive) | 0.279 | -0.451 (inactive) | 0.16 (inactive) | -1.75 | -0.103 | 0.187 | -0.228 | -0.242 | -0.183 | 1.01 | -0.0284 (inactive) | 0.13 | 0.438 | 0.914 (inactive) |
| C=CCC(OC(C)=O)[C@@H]1[C@@H](N(Cc2ccc(-c3cccc(C(F)(F)F)c3)o2)C(=O)Cc2ccc(F)cc2)c2cc(OCCCO)ccc2N1C(=O)c1ccc2ccccc2n1 (stereo not given in full) | -0.994 (inactive) | -0.024 | 1.53 (inactive) | -0.0905 (inactive) | -0.592 (inactive) | 0.0644 (inactive) | -0.47 | 0.249 (inactive) | 0.919 (inactive) | 1.13 | 0.0993 | 0.639 | 0.722 | -0.911 | -0.733 | 2.09 | 0.484 (inactive) | -0.134 | 0.143 | 0.14 (inactive) |
| C#CCN(C/C=C/c1ccccc1)[C@H](CO[Si](C)(C)C(C)(C)C)c1ccccc1 | -0.78 (inactive) | -0.346 | 0.829 (inactive) | 0.984 (inactive) | 1.05 (inactive) | -0.161 (inactive) | -0.0623 | 1.64 (inactive) | 0.447 (inactive) | -0.419 | -0.909 | -0.0156 | -0.676 | -0.848 | -2.58 | -2.55 | 0.155 (inactive) | -0.352 | 0.653 | 0.403 (inactive) |
| NCCCC[C@@H]1NC(=O)[C@H]2C[C@@H](C(=O)NCc3ccc(F)cc3)[C@@H](c3cccc(OCCO)c3)N2C1=O | -0.405 (inactive) | 0.254 | -0.591 (inactive) | 0.157 (inactive) | -0.805 (inactive) | 0.274 (inactive) | -0.325 | 1.88 (inactive) | 0.647 (inactive) | 0.582 | 0.172 | -0.716 | 1.13 | -0.893 | -0.259 | -2.23 | 0.13 (inactive) | -0.968 | -0.894 | 0.858 (inactive) |
| O=C1C2C=CC(C(O)c3cccc(O)c3)N(Nc3ccccc3F)C2C(=O)N1c1ccccc1 (stereo not given) | 0.906 (inactive) | 0.137 | 9.49 (active) | 1.43 (inactive) | 0.868 (inactive) | 0.0443 (inactive) | 3 | -4.98 (inactive) | -5.16 (inactive) | -6.27 | -0.769 | 0.906 | -1.28 | -1.95 | -1.9 | -1.66 | -1.85 (inactive) | 0.742 | -1.64 | 0.249 (inactive) |
| O=C1N(CCS(=O)(=O)c2ccccc2)c2ccccc2[C@@H]2OC(c3ccc(OCCCO)cc3)=N[C@]12CCS(=O)(=O)c1ccccc1 | -0.927 (inactive) | 0.677 | 28.2 (active) | 23.7 (active) | 1.18 (inactive) | 3.96 (inactive) | -0.47 | 0.678 (inactive) | 2.42 (inactive) | 2.43 | 0.762 | 0.675 | -0.136 | -1.68 | -0.104 | -1.04 | 1.48 (inactive) | -0.845 | -0.774 | 0.967 (inactive) |
| COC(=O)c1ccc([C@H](NC(=O)c2ccccc2)[C@]2(C)C[C@H]2C2CCCCC2)cc1 | -2.26 (inactive) | 0.718 | 8.84 (active) | 1.56 (inactive) | -0.281 (inactive) | 0.692 (inactive) | 0.0094 | 0.0662 (inactive) | -0.602 (inactive) | 1.22 | -0.844 | -1.92 | -0.949 | -0.831 | -0.733 | -1.15 | -1.16 (inactive) | 0.624 | -1.33 | 0.768 (inactive) |
| C=CCC(OC(C)=O)[C@@H]1[C@@H](N(Cc2ccc(-c3cccc(C(F)(F)F)c3)o2)C(=O)c2cccc3ccccc23)c2cc(OCCCO)ccc2N1C(=O)c1ccc2ccccc2n1 (stereo not given in full) | -0.855 (inactive) | 0.007 | 0.706 (inactive) | -0.342 (inactive) | 1.32 (inactive) | 0.139 (inactive) | 0.2 | -3.37 (inactive) | -1.17 (inactive) | -0.606 | -0.16 | 0.953 | -0.0619 | -0.142 | -2.18 | 2.43 | -0.637 (inactive) | 0.307 | 0.582 | -0.871 (inactive) |
| CN(C)CCCCNC(=O)[C@H]1C[C@H]2C(=O)N[C@@H](Cc3ccccc3)C(=O)N2[C@H]1c1cccc(OCCO)c1 | 2.11 (inactive) | 0.0751 | 2.68 (inactive) | -0.546 (inactive) | -0.282 (inactive) | -1.43 (inactive) | 0.331 | 0.693 (inactive) | 0.863 (inactive) | 1.43 | -0.411 | -0.0901 | 0.219 | 0.642 | 0.826 | 0.17 | -0.259 (inactive) | 0.264 | -0.396 | 1.12 (inactive) |
| O=C1C2C=CC(C(O)c3ccc([N+](=O)[O-])cc3)N(Nc3ccccc3)C2C(=O)N1c1ccccc1 (stereo not given) | -1.21 (inactive) | 0.124 | 3.99 (inactive) | 2.55 (inactive) | 2.09 (inactive) | 1.9 (inactive) | -1.32 | -2.02 (inactive) | -4.69 (inactive) | -2.53 | -0.121 | -1.38 | 0.761 | 0.323 | -0.423 | -2.59 | -0.886 (inactive) | -1.01 | -1.55 | -0.0448 (inactive) |
| COC(=O)[C@@]1(Cc2ccc(F)cc2)[C@H]2c3cc(C(=O)N(C)C)n(CCO)c3C[C@H]2CN1C(=O)c1ccccc1 | -0.285 (inactive) | 0.0774 | 0.0154 (inactive) | -0.687 (inactive) | -1.25 (inactive) | -1.27 (inactive) | 1.8 | 0.254 (inactive) | 1.68 (inactive) | -2.18 | -0.371 | -0.173 | 0.318 | 0.563 | 0.382 | -2.03 | -0.453 (inactive) | 0.161 | 0.243 | -1.59 (inactive) |
| CC(=O)NCCCC[C@@H]1NC(=O)[C@H]2C[C@@H](C(=O)NCCCCCC[N+](C)(C)C)[C@@H](c3ccc(O)cc3)N2C1=O | 0.371 (inactive) | 0.0262 | 1.94 (inactive) | 0.369 (inactive) | 0.469 (inactive) | 0.0802 (inactive) | -0.054 | 0.834 (inactive) | 0.288 (inactive) | -0.454 | -0.74 | 0.234 | -1.22 | -0.0244 | 0.512 | -0.896 | 0.217 (inactive) | 0.0883 | -0.251 | 0.615 (inactive) |
| C=CCC(OC(C)=O)[C@@H]1[C@@H](N(Cc2ccc(-c3ccccc3)cc2)C(=O)c2ccc(C)cc2)c2cc(OCCCO)ccc2N1C(=O)c1ccc2ccccc2c1 (stereo not given in full) | 2.09 (inactive) | 0.0367 | 0.0032 (inactive) | -0.792 (inactive) | -1.31 (inactive) | -1.33 (inactive) | 1.18 | -0.167 (inactive) | 0.972 (inactive) | 1.94 | 2.26 | 0.558 | 1.71 | 0.697 | -0.481 | 3.18 | -0.379 (inactive) | 0.0174 | 0.593 | 0.864 (inactive) |
| CC(C)C[C@@H]1NC(=O)[C@@H]2C[C@H](C(=O)O)[C@H](c3ccc(O)cc3)N2C1=O | 2.59 (inactive) | 0.013 | 4.56 (inactive) | 0.677 (inactive) | -0.641 (inactive) | 0.179 (inactive) | 1.09 | 0.304 (inactive) | 0.398 (inactive) | -0.107 | 0.704 | 0.37 | 0.285 | -1.32 | 0.126 | 0.962 | -0.773 (inactive) | -0.49 | 0.3 | 1.64 (inactive) |
